Reference: PubChem BioAssay (NCI)
The panel holds about 79,000 compounds, 15% with a hit somewhere; the sample as a whole holds those more often. Cut-off read from the data, not from the text of the source: active = growth inhibition above about 70%; inactive = the rest.

Columns and labels:
[1] = NCI Yeast Anticancer Drug Screen. Data for the rad50 strain (AID 155);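 note: 0% = growth of vehicle-only cultures of the same strain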; settings: S. cerevisiae rad50 strain growth inhibition; at 50.0 µM; hits give high values
Outline: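 Relative growth inhibition (compound vs vehicle) was measured in yeast with a defined repair-gene alteration.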

[2] = NCI Yeast Anticancer Drug Screen. Data for the mec2-1 strain (AID 157); settings: S. cerevisiae mec2-1 strain, at 50.0 µM, hits give high values
Outline: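 Cells of the genetically defined mec2-1 yeast strain are incubated with test compound. Inhibition of growth is calculated against vehicle-treated controls.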

[3] = NCI Yeast Anticancer Drug Screen. Data for the sgs1 mgt1 strain (AID 161);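 note: 0% = growth of cultures given vehicle only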; settings: S. cerevisiae sgs1 mgt1 strain, at 50.0 µM, hits give high values
Outline: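 Mutant yeast exposed to compound; growth scored against vehicle-only wells.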

[4] = NCI Yeast Anticancer Drug Screen. Data for the cln2 rad14 strain (AID 165);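 note: 0% = growth equal to vehicle treated cultures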; settings: S. cerevisiae cln2 rad14 strain, at 50.0 µM, hits give high values
Outline: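 The screen exposed genetically defined yeast (cln2 rad14) to test compounds and scored growth inhibition relative to vehicle-treated controls.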

[5] = NCI Yeast Anticancer Drug Screen. Data for the bub3 strain (AID 167); settings: S. cerevisiae bub3 mutant strain, at 50.0 µM, hits give high values
Outline: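 Screening used yeast with an engineered genetic alteration affecting cell cycle control. Compound-exposed cultures were compared with vehicle cultures, and reduced growth was taken as inhibition.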

[6] = NCI Yeast Anticancer Drug Screen. Data for the mlh1 rad18 strain (AID 175); settings: S. cerevisiae mlh1 rad18 strain growth inhibition; at 50.0 µM; hits give high values
Outline: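 Compound-treated yeast growth, normalised to vehicle controls. Strain bears defined DNA repair mutations.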

Measured: growth inhibition

O=C(N/N=C\c1ccc(Cl)cc1Cl)c1ccc(F)cc1
inactive: [1] -10.5% | [2] -10.8% | [3] -7.75% | [4] 0.3% | [5] -1.15% | [6] -4.1%

Cc1cc(S(=O)(=O)Nc2n[nH]c(Nc3ccccc3)n2)c(SCC(=O)O)cc1Cl
inactive: [1] 11.3% | [2] 52.8% | [3] 51.2% | [4] -0.25% | [5] -4.2% | [6] 23.1%

CCC(O)C(C)(C)N (stereo not given)
inactive: [1] 13.4% | [2] -7.8% | [3] 2.7% | [4] -6.45% | [5] 4.45% | [6] 0.4%

Cc1ccc(OC(=O)c2cccs2)cc1
inactive: [1] 29.6% | [2] 4.95% | [3] -11.9% | [4] -48.1% | [5] 22% | [6] 22.1%

C[NH-].C[NH-].C[NH-].C[NH-].O=C(O)c1cc(C(=O)O)c(C(=O)O)cc1C(=O)O.[Pt+2].[Pt+2]
inactive: [1] -6.25% | [2] -2.6% | [3] -2.05% | [4] -36% | [5] 0.55% | [6] 13.3%

CC(=O)Nc1ccc(S(=O)(=O)N/N=C\CC(C)C)cc1
inactive: [1] -19.4% | [2] -14.2% | [3] -26.2% | [4] -6.95% | [5] -46% | [6] -27.2%

CN(C)c1nc(N(C)C)c2cnn(C)c2n1
inactive: [1] 21.7% | [2] 3.7% | [3] 20.9% | [4] -15.8% | [5] -2.7% | [6] -29.8%

COc1ccc(CCNC(=O)c2cccc(Cl)c2)cc1OC
inactive: [1] -7.05% | [2] -28.9% | [3] -23.1% | [4] -44.6% | [5] -22% | [6] -12.2%

CCCCCCCCCCCC(=O)Oc1c(Cl)cc(Cl)c(OC(=O)C(=O)Oc2c(Cl)cc(Cl)c(OC(=O)CCCCCCCCCCC)c2Cl)c1Cl
inactive: [1] -26.1% | [2] -21.9% | [3] -11.2% | [4] 16.9% | [5] -4.2% | [6] -19.9%

COc1ccc2c(c1)CCCN2C(=N)c1ccc([N+](=O)[O-])cc1
inactive: [1] -24.5% | [2] -4.1% | [3] -9.95% | [4] -52.9% | [5] 22.6% | [6] -11.5%

N#CC(CCc1ccccc1)(c1ccccc1)c1ccccc1
inactive: [1] -15.5% | [2] -9.05% | [3] -5.85% | [4] -45.5% | [5] 9.5% | [6] -15.7%

CC(C)(C)OC(=O)NC(Cc1ccc(OC(C)(C)C)cc1)C(=O)N[C@H]1CC[C@H](C(=O)O)C1 (stereo not given in full)
inactive: [1] -6.6% | [2] -1.25% | [3] -8% | [4] -7.85% | [5] 11.2% | [6] 10%

CCCCCC(/C=C/[C@@H]1[C@H]2CC(=O)O[C@H]2C[C@H]1N1CCOCC1)OC1CCCO1 (stereo not given in full)
inactive: [1] 0.2% | [2] -6.3% | [3] 11.8% | [4] -35.1% | [5] -29.6% | [6] 11.8%

CCN(CC)C(=O)c1cccc2c1OCO2
inactive: [1] -17.7% | [2] 13.6% | [3] 2.35% | [4] 0.25% | [5] 1.4% | [6] -9.6%

Cn1c(=S)[nH]c2sc3c(c2c1=O)CCCCC3
inactive: [1] 12.2% | [2] -0.6% | [3] 8.25% | [4] 6.65% | [5] -4.05% | [6] 8.4%

CC(C)(C)C(=O)C(C(c1ccccc1)N1CCOCC1)N1CCOCC1 (stereo not given)
inactive: [1] 21.7% | [2] -5.8% | [3] -33.6% | [4] -17% | [5] 5.7% | [6] -10.6%

CC(=O)Oc1cc(N(C)C)ccc1SC(Cl)(Cl)Cl
inactive: [1] -14.7% | [2] -17.9% | [3] -12.1% | [4] -61.6% | [5] 22.6% | [6] -25.6%

Cc1ccc(S(=O)(=O)SC(SCC(=O)c2ccc(Br)cc2)C(=O)c2ccc(Br)cc2)cc1 (stereo not given)
inactive: [1] 26.6% | [2] -10.4% | [3] 33.5% | [4] 19.9% | [5] -0.15% | [6] 13.2%

CCOc1ncc(C[n+]2csc(CCO)c2C)c(N)n1
inactive: [1] -4.95% | [2] -8.7% | [3] 8.25% | [4] 0.8% | [5] -19.9% | [6] -5.35%

COc1nc(N=P(c2ccccc2)(c2ccccc2)c2ccccc2)cc(=O)[nH]1
inactive: [1] 4.3% | [2] 1.6% | [3] 26.9% | [4] 27.7% | [5] 21.9% | [6] 4.65%
